Source: article PMC7819943, “Rice protein-binding microarrays: a tool to detect cis-acting elements near promoter regions in rice”
Whole data set: some 39,000 sequences, median “fluorescence intensity (a.u.)” near 4,300, cut for the highest 2% near 39,000. Shown is part of a subset that was picked to be rich in the highest values.

target: T1, OsSMF1 (Oryza sativa, UniProt Q6ZLB0 1-436); test: protein-binding microarray (RPBM); PBS, 2% BSA, 51.3 ng/ul salmon testes DNA, 50 uM zinc acetate, 200 nM TF, 25 C, 1 h; high values mean tight binding; conditions: protein: recombinant; tags: N-terminal polyhistidine and DsRed monomer fusion (pET32a); chain copies: 2; label: CyDye5-dUTP incorporated in the synthesized complementary strand; 3' TTTTT single-stranded linker to array surface; dsDNA, one strand shown
T1 sequence: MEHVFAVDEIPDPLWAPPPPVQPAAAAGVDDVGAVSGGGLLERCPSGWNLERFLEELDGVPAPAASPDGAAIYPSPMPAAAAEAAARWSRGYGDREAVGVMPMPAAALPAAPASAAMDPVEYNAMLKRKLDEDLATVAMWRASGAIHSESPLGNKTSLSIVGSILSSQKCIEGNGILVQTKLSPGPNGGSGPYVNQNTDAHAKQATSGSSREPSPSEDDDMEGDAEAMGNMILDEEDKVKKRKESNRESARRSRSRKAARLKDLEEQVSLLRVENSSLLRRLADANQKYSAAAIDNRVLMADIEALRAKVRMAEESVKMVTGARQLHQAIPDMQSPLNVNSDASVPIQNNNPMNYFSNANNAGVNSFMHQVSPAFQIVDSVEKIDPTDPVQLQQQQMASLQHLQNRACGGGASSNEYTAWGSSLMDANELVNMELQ
Summary of the method: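 Transcription factors were made in E. coli BL21-CodonPlus as N-terminal fusions to a polyhistidine tag and DsRed, then purified on Ni–NTA. After primer extension with Cy5-dUTP and blocking with 2% BSA, a custom Agilent array was exposed for 1 h at 25 °C to 200 nM protein in PBS, 2% BSA, salmon testes DNA and 50 µM zinc acetate. Washed arrays were scanned on an Axon 4000B, and the binding signal is per-feature fluorescence intensity in arbitrary units.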

Row | Sequence | binding signal
1 | AGATCATTAGTTAGCACATATCATCCACATCATCCTATTTCGGAGTCACCTAGTGCAG | 5980 fluorescence intensity (a.u.)
2 | ACACTTATCGACGTGCCAGCGCGACGCAATATGCTCCGATCGGAGTCACCTAGTGCAG | 5400 fluorescence intensity (a.u.)
3 | AGCTGGACAAGATCGGAATAGTAGGCCAGGCCCAAAGCAACGGAGTCACCTAGTGCAG | 49400 fluorescence intensity (a.u.)
4 | CCAGTTAGGCCCACGAGTAGGTGGAACGACCACCTCACGGCGGAGTCACCTAGTGCAG | 3710 fluorescence intensity (a.u.)
5 | ATAGCCCAACTCGAATCAATCCACGTCTCCACCGTTCATCCGGAGTCACCTAGTGCAG | 3360 fluorescence intensity (a.u.)
6 | TTAATTGAAATGCCACCTAAGCACCACGTCAGCACACAGACGGAGTCACCTAGTGCAG | 18700 fluorescence intensity (a.u.)
7 | CCCCAATCCTCGCATGCCAACTCACCTGTGTTGCTTTTGCCGGAGTCACCTAGTGCAG | 7550 fluorescence intensity (a.u.)
8 | CCACCACGCTTTCCCCGCGCGATGACTCCGCCGCCGCGCCCGGAGTCACCTAGTGCAG | 5400 fluorescence intensity (a.u.)
9 | AAACACACTGACACGCATTCGGCCCGTTCCCTCGATGCGTCGGAGTCACCTAGTGCAG | 5340 fluorescence intensity (a.u.)
10 | CCGTTGCCGCGCCGTGGACCGACAGCCACTGACGTCACCCCGGAGTCACCTAGTGCAG | 18600 fluorescence intensity (a.u.)
11 | CAACAAGCGGGTGGCTGGAAGGTGTGTGTGTGAGAGAGAGCGGAGTCACCTAGTGCAG | 3180 fluorescence intensity (a.u.)
12 | GATGGTAGGTATGCATATGACGCATATCCTACCTGACGGACGGAGTCACCTAGTGCAG | 3450 fluorescence intensity (a.u.)
13 | CAAACCCTAGCTCATATGGTTGTAGTCTTAGCTACTATCACGGAGTCACCTAGTGCAG | 50500 fluorescence intensity (a.u.)
14 | ATAATAGCACATGTGGATATCTGTAGAATTCATTTCGTGTCGGAGTCACCTAGTGCAG | 3550 fluorescence intensity (a.u.)
15 | ACCTCCCACACCTGTGTCGATCCAGGCAGGCCGAGCGCGACGGAGTCACCTAGTGCAG | 43400 fluorescence intensity (a.u.)
16 | GATGATGATGATGATGATGATGAGAAGGTGGTGCCGCCGCCGGAGTCACCTAGTGCAG | 4280 fluorescence intensity (a.u.)
17 | ACGATTAATTGTTTAGTAAGCGTGCTGACGTTAAACGAGACGGAGTCACCTAGTGCAG | 3690 fluorescence intensity (a.u.)
18 | GAACGACCCGAACTTATGACTCATTTATGGTTTGTTTCTCCGGAGTCACCTAGTGCAG | 8680 fluorescence intensity (a.u.)
19 | TTTCTGCGCTACGTGCTCGCCATGTCGTCCTCGTCACAAACGGAGTCACCTAGTGCAG | 5120 fluorescence intensity (a.u.)
20 | CGCTGTGGTGTGCAGCGGCGGTGCCACGTCCCTATTTAAACGGAGTCACCTAGTGCAG | 10900 fluorescence intensity (a.u.)
21 | TGGAAAGAATACAGTATGATATGGTCTTATTTTGTCTGCCCGGAGTCACCTAGTGCAG | 41200 fluorescence intensity (a.u.)
22 | GCAGCATCTGTGATCTCTCAGTGGGACCCACGTGTCATTGCGGAGTCACCTAGTGCAG | 5010 fluorescence intensity (a.u.)
23 | CAAAAGTTTTGACGTGTCACATCGGATATACGGACACACACGGAGTCACCTAGTGCAG | 10800 fluorescence intensity (a.u.)

Row | Sequence | binding signal
24 | CCATCGAATCCGGTTCGCGCGCAAGCAAAATCAGCAGCGTCGGAGTCACCTAGTGCAG | 3830 fluorescence intensity (a.u.)
25 | GCATGTAGCTATGCAGCCATCCACGTCACTCCTTGCGTACCGGAGTCACCTAGTGCAG | 31800 fluorescence intensity (a.u.)
26 | TACTGCCACGTAGGCGCCACGTCAGCGAAACCGCCCTCCACGGAGTCACCTAGTGCAG | 58100 fluorescence intensity (a.u.)
27 | CCGGGAAATTCTTGTGTTGTTGTGTTGGTCTTGAGCAATTCGGAGTCACCTAGTGCAG | 3630 fluorescence intensity (a.u.)
28 | TTGAACCAACACTATATCATACACCTAGTCACCTACTCCTCGGAGTCACCTAGTGCAG | 4770 fluorescence intensity (a.u.)
29 | ATTTACTGCCTATTCGTGAGTTGGTCCTCCTGACTCTGACCGGAGTCACCTAGTGCAG | 3750 fluorescence intensity (a.u.)
30 | GCGCGCGCGGCGTTCGGGAGGAAGCGGAAGAGCGCGCCGGCGGAGTCACCTAGTGCAG | 47000 fluorescence intensity (a.u.)
31 | AAATAAATAGGGAATTTAACCTTGCCACGTCACCGATCCGCGGAGTCACCTAGTGCAG | 48100 fluorescence intensity (a.u.)
32 | TCTCCACTTCAGAGACGGTCCCACCTGTCATCCGCTCATACGGAGTCACCTAGTGCAG | 4680 fluorescence intensity (a.u.)
33 | CGCCTCCGTGGACCCGGTCCACGGGGAGATTACACCTTCACGGAGTCACCTAGTGCAG | 57600 fluorescence intensity (a.u.)
34 | ATGACGTGACATTGACGTGGCGCTTACGTGGCAATTCGACCGGAGTCACCTAGTGCAG | 25600 fluorescence intensity (a.u.)
35 | CTCCCCACTCACTGCCAGGTGGGCCCACCTTGTCGGATTACGGAGTCACCTAGTGCAG | 3530 fluorescence intensity (a.u.)
36 | GTTTAGATGGTGGTTTTGGCTGACGTGTCACCTACGTGGCCGGAGTCACCTAGTGCAG | 24200 fluorescence intensity (a.u.)
37 | TGTTAGAAAGTCTTATAATATAAAACGGAGGAAATATTTACGGAGTCACCTAGTGCAG | 6480 fluorescence intensity (a.u.)
38 | CGTGACGCGCAGCTCCCTGCAGCCGACCTGGCCACCCACACGGAGTCACCTAGTGCAG | 3500 fluorescence intensity (a.u.)
39 | ACGGCATCGATCGATCGCGGGCGACGTGGCTGAGTGGCGGCGGAGTCACCTAGTGCAG | 6420 fluorescence intensity (a.u.)
40 | CACCATTTTGGGCCGACACATCAAGCAGGCCAACGCGCAGCGGAGTCACCTAGTGCAG | 3300 fluorescence intensity (a.u.)
41 | GGCAGCGACCACGACACGTCGTTGTTCCCTCTGCTCCCGCCGGAGTCACCTAGTGCAG | 6470 fluorescence intensity (a.u.)
42 | GATAATTAAGCTGATAGCGAGACATAACAAGCTCTGTTCTCGGAGTCACCTAGTGCAG | 49600 fluorescence intensity (a.u.)
43 | TGAGTGAATACACAGTACTATGACGACGATAAGGTTGGGGCGGAGTCACCTAGTGCAG | 32700 fluorescence intensity (a.u.)
44 | CCTACACATATATATATATATATGCATGGCAACTTGGCAACGGAGTCACCTAGTGCAG | 3340 fluorescence intensity (a.u.)
45 | AACACCAATCACCACGTACGCCGACCAACCCCATCCACCCCGGAGTCACCTAGTGCAG | 6870 fluorescence intensity (a.u.)
